Measurements as given in PubChem BioAssay (EPA / NIEHS).
The source holds several records for some structures; these can differ, active in one and inactive in another. Calls of active or inactive are those of the source. How the source made its calls: active means hit-call score of the fitted dose curve at least 0.9, where 1 is the maximum; inactive means score below 0.9.

Key:
[1] = read-out: Macrophage colony-stimulating factor (MCSF), CSF1 (gene 1435); assay: BSK_hDFCGF_MCSF: BioMAP Diversity Plus: hDFCGF Assay for Macrophage colony-stimulating factor (MCSF) Biomarker Activity (AID 2283060); details: primary human foreskin fibroblasts; actives raise or lower the signal
How it was run: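 M-CSF levels read by ELISA at 24 h post-dosing in human skin fibroblasts. Parallel cultures stained with SRB assessed cytotoxicity at the same time point; response fitted in both directions against the DMSO baseline.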

[2] = BSK_hDFCGF_SRB: Viability Assessment in the BioMAP Diversity Plus: hDFCGF Assay (AID 2283061); details: primary human foreskin fibroblasts;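 further: cells exposed to compound for 24 h before the read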
How it was run: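 Viability was read as total protein: after 10% TCA fixation, wells were stained with 0.1% sulforhodamine B and read at 560 nm. Primary human foreskin fibroblasts were dosed for 24 h, with bidirectional fitting versus DMSO.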

[3] = read-out: TIMP metallopeptidase inhibitor 1 (TIMP1), TIMP1 (gene 7076); assay: BSK_hDFCGF_TIMP1: BioMAP Diversity Plus: hDFCGF Assay for TIMP metallopeptidase inhibitor 1 (TIMP1) Biomarker Activity (AID 2283062); details: primary human foreskin fibroblasts; actives raise or lower the signal
How it was run: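 TIMP-1 measured by ELISA 24 h after chemical dosing of primary human skin fibroblasts, with gain or loss fitted relative to DMSO. Parallel SRB staining (560 nm) monitored overt cytotoxicity.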

[4] = read-out: Monokine induced gamma interferon (MIG), CXCL9 (gene 4283); assay: BSK_hDFCGF_MIG: BioMAP Diversity Plus: hDFCGF Assay for Monokine induced gamma interferon (MIG) Biomarker Activity (AID 2283063); details: primary human foreskin fibroblasts; actives raise or lower the signal
How it was run: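 Human primary foreskin fibroblasts in the hDFCGF system, exposed to test chemical for 24 h; MIG measured by ELISA. Bidirectional curve fitting against DMSO negative control as activity baseline.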

[5] = read-out: Matrix Metallopeptidase 1 (MMP1), MMP1 (gene 4312); assay: BSK_hDFCGF_MMP1: BioMAP Diversity Plus: hDFCGF Assay for Matrix Metallopeptidase 1 (MMP1) Biomarker Activity (AID 2283064); details: primary human foreskin fibroblasts; actives raise or lower the signal
How it was run: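 hDFCGF primary fibroblasts (human foreskin); chemical added; 24 h; MMP1 by ELISA; bidirectional fit vs DMSO.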

[6] = read-out: Vascular cell adhesion molecule 1 (VCAM1), VCAM1 (gene 7412); assay: BSK_hDFCGF_VCAM1: BioMAP Diversity Plus: hDFCGF Assay for Vascular cell adhesion molecule 1 (VCAM1) Biomarker Activity (AID 2283065); details: primary human foreskin fibroblasts; actives raise or lower the signal;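 on AC50: VCAM-1 protein level quantified by ELISA after 24 h chemical exposure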
How it was run: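 ELISA readout of VCAM-1 on human dermal fibroblast primary cultures, 24 h after chemical exposure. Gain or loss of signal fitted in both directions against DMSO baseline.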

[7] = read-out: Plasminogen activator inhibitor-1 (PAI1), SERPINE1 (gene 5054); assay: BSK_hDFCGF_PAI1: BioMAP Diversity Plus: hDFCGF Assay for Plasminogen activator inhibitor-1 (PAI1) Biomarker Activity (AID 2283066); details: primary human foreskin fibroblasts; actives raise or lower the signal
How it was run: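 Human foreskin fibroblast primary cells, 24 h chemical exposure; PAI-1 measured by ELISA. Bidirectional fitting relative to DMSO; parallel cultures stained with SRB for total protein to flag overt cytotoxicity.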

[8] = read-out: Intercellular Adhesion Molecule 1 (ICAM1), ICAM1 (gene 3383); assay: BSK_KF3CT_ICAM1: BioMAP Diversity Plus: KF3CT Assay for Intercellular Adhesion Molecule 1 (ICAM1) Biomarker Activity (AID 2283067); details: primary human keratinocytes with fibroblasts; actives raise or lower the signal
How it was run: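 Cell-surface ICAM-1 was measured by ELISA 24 h after dosing primary human skin keratinocytes co-cultured with fibroblasts. Parallel SRB staining tracked overt cytotoxicity. Gain or loss of signal was fitted relative to DMSO.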

[9] = read-out: Interferon-gamma inducible Protein 10 (IP10), CXCL10 (gene 3627); assay: BSK_KF3CT_IP10: BioMAP Diversity Plus: KF3CT Assay for Interferon-gamma inducible Protein 10 (IP10) Biomarker Activity (AID 2283068); details: primary human keratinocytes with fibroblasts; actives raise or lower the signal
How it was run: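 Signal is secreted/surface IP-10 by ELISA in a human primary skin co-culture of keratinocytes and foreskin fibroblasts, taken 24 h post-dosing; DMSO served as negative control.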

[10] = BSK_KF3CT_SRB: Viability Assessment in the BioMAP Diversity Plus: KF3CT Assay (AID 2283069); details: primary human keratinocytes with fibroblasts;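 further: total protein by sulforhodamine B staining as a cytotoxicity measure; read 24 h after compound addition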
How it was run: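 Keratinocytes co-cultured with foreskin fibroblasts (human primary); chemical added, 24 h; fix 10% TCA, stain 0.1% SRB, A560. Bidirectional fit vs DMSO.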

[11] = read-out: Interleukin-1 alpha (IL1a), IL1A (gene 3552); assay: BSK_KF3CT_IL1a: BioMAP Diversity Plus: KF3CT Assay for Interleukin-1 alpha (IL1a) Biomarker Activity (AID 2283070); details: primary human keratinocytes with fibroblasts; actives raise or lower the signal
How it was run: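 Chemicals were dosed onto co-cultured human keratinocytes and foreskin fibroblasts, IL-1a was quantified by ELISA at 24 h, and activity was fitted in both directions relative to DMSO controls.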

[12] = read-out: TIMP metallopeptidase inhibitor 2 (TIMP2), TIMP2 (gene 7077); assay: BSK_KF3CT_TIMP2: BioMAP Diversity Plus: KF3CT Assay for TIMP metallopeptidase inhibitor 2 (TIMP2) Biomarker Activity (AID 2283071); details: primary human keratinocytes with fibroblasts; actives raise or lower the signal
How it was run: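 Co-culture of human primary keratinocytes and foreskin fibroblasts, measured 24 h after chemical dosing. TIMP-2 quantified by ELISA and fitted in both directions relative to DMSO. Cytotoxicity checked in parallel cultures by SRB total-protein staining.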

[13] = read-out: Transforming growth factor beta 1 (TGFb1), TGFB1 (gene 7040); assay: BSK_KF3CT_TGFb1: BioMAP Diversity Plus: KF3CT Assay for Transforming growth factor beta 1 (TGFb1) Biomarker Activity (AID 2283072); details: primary human keratinocytes with fibroblasts; actives raise or lower the signal
How it was run: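 Human keratinocyte/foreskin fibroblast co-culture; TGF-b1 measured by ELISA 24 h after dosing, fitted bidirectionally versus DMSO. Cytotoxicity checked in parallel cultures by total protein (SRB staining, 560 nm).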

[14] = read-out: C-C motif chemokine 2 (Homo sapiens) (UniProt P13500); assay: BSK_KF3CT_MCP1: BioMAP Diversity Plus: KF3CT Assay for Monocyte Chemoattractant Protein 1 (MCP1/CCL2) Biomarker Activity (AID 2283073); details: primary human keratinocytes with fibroblasts; actives raise or lower the signal
How it was run: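 ELISA read-out of MCP-1, 24 h post-dose, in primary human skin keratinocytes co-cultured with fibroblasts. Parallel SRB staining monitors cytotoxicity; changes fitted both directions relative to DMSO.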

[15] = read-out: Matrix Metallopeptidase 9 (MMP9), MMP9 (gene 4318); assay: BSK_KF3CT_MMP9: BioMAP Diversity Plus: KF3CT Assay for Matrix Metallopeptidase 9 (MMP9) Biomarker Activity (AID 2283074); details: primary human keratinocytes with fibroblasts; actives raise or lower the signal;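 on AC50: MMP9 protein level quantified by ELISA in the co-culture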
How it was run: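 Human keratinocyte/foreskin fibroblast co-culture; compound added; 24 h; MMP-9 by ELISA; bidirectional fit vs DMSO baseline.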

[16] = read-out: urokinase plasminogen activator (uPA), PLAU (gene 5328); assay: BSK_KF3CT_uPA: BioMAP Diversity Plus: KF3CT Assay for urokinase plasminogen activator (uPA) Biomarker Activity (AID 2283075); details: primary human keratinocytes with fibroblasts; actives raise or lower the signal
How it was run: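 ELISA readout of uPA, analyzed for signal gain or loss relative to DMSO, from a human primary keratinocyte–foreskin fibroblast co-culture measured 24 h after chemical treatment.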

CD40, CD40 (gene 958) = assay: BSK_LPS_CD40: BioMAP Diversity Plus: LPS Assay for CD40 Biomarker Activity (AID 2283076); details: primary human HUVEC with PBMC; actives raise or lower the signal
How it was run: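 In the LPS system of human endothelial cells with peripheral blood mononuclear cells, CD40 levels were read by ELISA 24 h post-treatment. Signal changes in either direction were fitted against the DMSO baseline, with parallel SRB protein staining.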

[17] = read-out: E-selectin (Homo sapiens) (UniProt P16581); assay: BSK_LPS_Eselectin: BioMAP Diversity Plus: LPS Assay for Eselectin Biomarker Activity (AID 2283077); details: primary human HUVEC with PBMC; actives raise or lower the signal
How it was run: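 E-selectin ELISA on LPS-stimulated endothelial cell/PBMC co-cultures, read 24 h post-treatment; gains and losses fitted against DMSO. Parallel SRB staining (0.1% SRB after 10% TCA fixation, 560 nm) flags overt cytotoxicity.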

[18] = read-out: Interleukin-8 (IL8), CXCL8 (gene 3576); assay: BSK_LPS_IL8: BioMAP Diversity Plus: LPS Assay for Interleukin-8 (IL8) Biomarker Activity (AID 2283078); details: primary human HUVEC with PBMC; actives raise or lower the signal
How it was run: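 ELISA read-out of IL-8 after 24 h chemical treatment of LPS-activated endothelial/PBMC human primary co-cultures. Changes either up or down relative to DMSO; overt cytotoxicity checked by sulforhodamine B staining in parallel wells.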

[19] = BSK_LPS_SRB: Viability Assessment in the BioMAP Diversity Plus: LPS Assay (AID 2283079); details: primary human HUVEC with PBMC;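 further: total protein by sulforhodamine B absorbance as a cytotoxicity measure; measured one day after compound addition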
How it was run: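 SRB viability endpoint: cells fixed with 10% TCA, stained with 0.1% SRB, read at 560 nm, 24 h post-dose. HUVEC/PBMC co-culture; signal change in either direction scored relative to DMSO.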

Measured: AC50

Sequence of E-selectin (Homo sapiens) (P16581 whole entry, looked up): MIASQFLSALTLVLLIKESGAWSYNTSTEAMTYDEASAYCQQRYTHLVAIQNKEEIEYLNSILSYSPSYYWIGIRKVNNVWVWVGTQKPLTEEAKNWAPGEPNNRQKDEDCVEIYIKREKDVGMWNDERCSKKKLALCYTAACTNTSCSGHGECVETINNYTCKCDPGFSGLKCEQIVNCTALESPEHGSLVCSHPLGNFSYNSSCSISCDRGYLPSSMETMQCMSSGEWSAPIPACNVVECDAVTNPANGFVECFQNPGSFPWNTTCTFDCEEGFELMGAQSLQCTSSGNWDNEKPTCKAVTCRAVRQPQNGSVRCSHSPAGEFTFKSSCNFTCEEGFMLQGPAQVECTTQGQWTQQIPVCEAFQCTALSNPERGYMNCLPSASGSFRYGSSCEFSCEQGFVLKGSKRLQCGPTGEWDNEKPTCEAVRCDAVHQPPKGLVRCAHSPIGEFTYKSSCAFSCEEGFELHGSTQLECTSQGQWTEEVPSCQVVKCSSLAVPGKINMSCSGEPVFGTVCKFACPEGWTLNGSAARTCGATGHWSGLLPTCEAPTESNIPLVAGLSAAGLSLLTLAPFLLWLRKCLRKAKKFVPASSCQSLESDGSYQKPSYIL

COCC(C)N(C(=O)CCl)c1c(C)csc1C (configuration not stated)
inactive: [1] | [2] | [3] | [4] | [5] | [6] | [7] | [8] | [9] | [10] | [11] | [12] | [13] | [14] | [15] | [16] | CD40, CD40 (gene 958) | [17] | [18] | [19]
active: [7] 20 µM

COc1cc(Cl)c(OC)cc1Cl
not listed: [18]
inactive: all other assays above

CNC(=O)N(C)c1nnc(C(C)(C)C)s1
inactive: all assays above

Cc1nc(N(C)C)nc(OC(=O)N(C)C)c1C
active: [2] 29.8 µM
inactive: all other assays above

O=C(O)c1c(Cl)ccc2cc(Cl)cnc12
inactive: all assays above

CC(C)=CC1C(C(=O)OCc2coc(Cc3ccccc3)c2)C1(C)C (configuration not stated)
active: [1] 11.1 µM | [17] 12.1 µM
inactive: all other assays above

CS(=O)(=O)c1cc(C(F)(F)F)ccc1C(=O)c1cnoc1C1CC1
inactive: all assays above

CC(C)Oc1cccc(NC(=O)c2ccccc2C(F)(F)F)c1
active: [2] 20 µM | [19] 16.7 µM
inactive: all other assays above

N#Cc1c(Cl)cccc1Cl
active: [17] 0.0841 µM
inactive: all other assays above

Cn1c(-c2ccccc2)cc(-c2ccccc2)[n+]1C
active: [1] 5.47 µM | [3] 20 µM | [9] 7.72 µM | [12] 23.8 µM | [16] 12 µM
not listed: [18]
inactive: all other assays above

OC(c1ccc(Cl)cc1)(c1ccc(Cl)cc1)C(Cl)(Cl)Cl
active: [1] 8.17 µM | [2] 10.5 µM | [3] 11.4 µM | [4] 10.1 µM | [5] 11 µM | [6] 8.87 µM | [7] 11 µM | [8] 11.6 µM | [9] 9.49 µM | [10] 6.45 µM | [11] 8.05 µM | [12] 9.48 µM | [13] 9.69 µM | [14] 11 µM | [15] 7.26 µM | [16] 7.28 µM | CD40, CD40 (gene 958) 30.5 µM | [17] 30.9 µM

CC(C)C1(C)N=C(c2ncccc2C(=O)O)NC1=O (configuration not stated)
inactive: all assays above
